# Assay results as given in PubChem BioAssay (NCI).
# About 83,000 compounds went through this panel and 20% of them were active in at least one assay; those are over-represented in the sample as a whole.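 Interpretation: 100, growth as untreated; towards 0, rising growth inhibition; 0, no net growth; 0 to -100, cell death. Compounds scoring below 10 were considered active.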 A number with no mark means an inactive call. Calls of active or inactive are those of the source.
# Assays:
# Assay in all cases: NCI-60 one-dose screen, 48 h (100 = growth as untreated, 0 = no growth, -100 = all killed)
# Settings in all cases: 10 µM unless noted
# NCI-H23 lung = system: NCI-H23 lung
# NCI-H226 lung = system: NCI-H226 lung
# NCI-H322M lung = system: NCI-H322M lung
# HOP-62 NSCLC = system: HOP-62 NSCLC
# NCI-H460 lung = system: NCI-H460 lung
# HOP-92 NSCLC = system: HOP-92 NSCLC
# NCI-H522 lung = system: NCI-H522 lung
# A549/ATCC NSCLC = system: A549/ATCC NSCLC
# 786-0 renal = system: 786-0 renal
# COLO 205 colon = system: COLO 205 colon
Structure (SMILES),growth (NCI-H23 lung),growth (NCI-H226 lung),growth (NCI-H322M lung),growth (HOP-62 NSCLC),growth (NCI-H460 lung),growth (HOP-92 NSCLC),growth (NCI-H522 lung),growth (A549/ATCC NSCLC),growth (786-0 renal),growth (COLO 205 colon)
CC(=O)c1ccc(-n2c(-c3cc(-c4ccsc4)n[nH]3)n[nH]c2=S)cc1,102%,99.6%,101%,112%,105%,89.9%,82.6%,98.3%,101%,117%
Nc1cccc(S(=O)(=O)c2cccc(N)c2)c1,111%,107%,124%,111%,120%,97%,111%,111%,108%,117%
CCN1CCN(Cc2ccc(NC(=O)c3nc4ccc5[nH]ncc5c4c4c3CCCC4)cc2C(F)(F)F)CC1,74.6%,60.3%,2.39% (active),-29.8% (active),-73.4% (active),44.9%,-76.9% (active),6.07% (active),-88.6% (active),-76.7% (active)
Nc1nc(N)c2cc(CNc3ccc(Cl)c(Cl)c3)ccc2n1,42.8%,45.2%,29.5%,43.1%,-48.8% (active),-5.15% (active),13.4%,17.7%,9.65% (active),-79.7% (active)
NS(=O)(=O)c1ccc(N2N=C(c3cccs3)CC2c2ccccc2O)cc1 (stereo not given),28.1%,19.2%,25.4%,24.4%,-0.156% (active),-8.37% (active),-23.9% (active),7.33% (active),10.8%,-73.7% (active)
CCCCn1cnc(-c2cc(-c3ccccc3)cc(C(F)(F)F)c2)n1,98.1%,95.6%,99.8%,99.1%,99%,76%,93.8%,97.8%,103%,104%
CCC(C)C1NC(=O)c2nc(oc2-c2ccccc2)-c2csc(n2)-c2csc(n2)-c2nc(oc2C)-c2coc(n2)CNC(=O)C(C(C)CC)NC1=O (stereo not given),-68.2% (active),-55.8% (active),-98.9% (active),-57% (active),-81.4% (active),-83.3% (active),-74.7% (active),-76.6% (active),-73.1% (active),-77.3% (active)
CCCCc1n(Cc2ccc3ccccc3n2)cc[n+]1Cc1ccc2ccccc2n1,4.77% (active),26.7%,41.4%,25.2%,16.5%,4.31% (active),10%,44.8%,56.9%,-34.4% (active)
Cc1nc2ccc(Nc3nc(Cl)nc(N4CCOCC4)n3)cc2n1Cc1ccccc1,16.5%,82.5%,51%,50.1%,91.3%,36.1%,-38.6% (active),92%,68.3%,100%
CCCNC(=S)N/N=C(\C)c1ccccn1,35.7%,21.5%,4.31% (active),44%,17.7%,37.2%,56.4%,31.7%,20.4%,20.8%
c1ccc(C2=Nc3ccccc3SC2)cc1,93.5%,108%,98.2%,113%,99.3%,62.1%,99.6%,96.5%,117%,114%
C=CCN(CCOC(=O)c1ccc([N+](=O)[O-])cc1)CCOC(=O)c1ccc([N+](=O)[O-])cc1,106%,94.9%,91.1%,91.9%,115%,87.1%,95.3%,102%,103%,112%
FC1(F)CCN(Cc2c[nH]c3cc(Cl)ccc23)C[C@H]1CCc1ccccc1,67.7%,43.5%,84.3%,46.1%,42.8%,37.3%,67.6%,43%,66.9%,69.5%
CCN(CC)CCNc1c(C)cc(CO)c(Cl)c1C,102%,-23.6% (active),110%,113%,98.9%,109%,104%,84.5%,103%,85.2%
CC(=O)OC1Oc2ccccc2-c2oc3nc(=N)n(C)c-3cc21 (stereo not given),103%,117%,123%,91.9%,112%,99.1%,98.1%,119%,103%,119%
COc1ccc(C(=O)c2cc(C)c(OC)c(C)c2)cc1OC(=O)CCl,29.1%,52.8%,42.7%,17.8%,6.67% (active),96.5%,-40.2% (active),14.6%,16.2%,9.62% (active)
CCSc1ccc([C@@H]2[C@@H](O)C(=O)N2c2cc(OC)c(OC)c(OC)c2)cc1,34%,50.7%,39.4%,22.6%,5.97% (active),101%,6.56% (active),20.8%,14%,-48.8% (active)
C=C(CN1CC=CCC1)[C@@H]1CC[C@]2(C(=O)OC)CC[C@]3(C)[C@H](CC[C@@H]4[C@@]5(C)CC[C@H](OC(C)=O)C(C)(C)[C@@H]5CC[C@]43C)[C@@H]12,95.5%,95.1%,104%,106%,97.8%,71.2%,84%,100%,109%,77.6%
COc1ccc(C2=Nn3c(nnc3-c3ccc(Cl)cc3N)SC2)cc1,105%,102%,109%,103%,104%,94.1%,85.6%,103%,107%,108%
Clc1ccc(-c2nc(Br)cn3ccnc23)cc1,85.5%,74.6%,93%,84.3%,91.5%,53.6%,84.6%,104%,97.7%,94.5%
CCN(CC)CCCC(C)Nc1cnc(C(=O)Nc2ccc(Cl)c3cccnc23)cn1 (stereo not given),80.4%,39.1%,35.3%,43%,3.47% (active),38.8%,4.41% (active),23.4%,-44.2% (active),-66.7% (active)
CC(=O)c1nn(-c2ccccc2)/c(=N\N=C\c2coc3ccc(F)cc3c2=O)s1,96.8%,86%,104%,85.6%,102%,90.6%,101%,109%,110%,111%
CCc1ccc(Nc2cc(C)c3ccc(O)cc3n2)cc1,90.4%,76.7%,82.9%,88%,64.3%,74.4%,92.2%,85%,68.1%,-81.3% (active)
O=C(Cc1ccc(Nc2ccnc(C(F)(F)F)c2)cc1)N/N=C/c1ccccc1O,37.7%,51.4%,32%,-9.42% (active),3.37% (active),75.8%,22.5%,36.2%,6.73% (active),14%
CC(COC(=O)c1ccccc1)N1CC2CCC(C1)O2 (stereo not given),107%,98.2%,97.8%,95.1%,104%,91.1%,104%,100%,99.8%,104%
COc1cc(CN2CCO[C@H](COc3cccc(F)c3)C2)ccc1Cl,48.8%,59.7%,73.3%,33.4%,24.8%,48.6%,30.7%,29.3%,52%,12.5%
CCN(CC)c1ccc(C(=N)c2ccc(N(C)C)cc2)cc1,-23.3% (active),16.4%,60.6%,7.49% (active),0.221% (active),-21% (active),-13.5% (active),28.6%,7.03% (active),-54.5% (active)
